Data from PubChem BioAssay (NCATS).
Results filed as inconclusive are left out. The source made the active and inactive calls. Calls come from the whole dose curve; as a rule, active = well fitted curve in the direction sought with a large enough effect; inconclusive = small, poorly fitted or top-dose-only effect, or another doubt; inactive = no such curve, though single readings can be large; an effect the other way counts as inactive or inconclusive.

Key:
[1] = target: ATP-dependent 6-phosphofructokinase (Trypanosoma brucei brucei) (UniProt O15648); assay: qHTS Assay to Find Inhibitors of T. brucei phosphofructokinase: hit validation (AID 492961);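 note: luminescence reports ADP formed as PFK phosphorylates fructose-6-phosphate with ATP; % is set by controls: 0 for no effect and ±100 for the full control effect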
How it was run: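 Percent activity derived from corrected luminescence, normalized between 0x and 1x enzyme controls, then fitted to concentration-response curves. Conditions: 1.25 nM PFK, 0.1 mM ATP, 0.5 mM F6P, 45 min RT.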

[2] = qHTS profiling for inhibitors of Plasmodium falciparum proliferation (AID 504749); note: potency is the fitted concentration of half-maximal effect;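 for activity, negative = inhibition: 0% = DMSO vehicle and full inhibition = artemisinin control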; for all read-outs here: nearly all actives have a fitted effect of over 60% in size; conditions: P. falciparum in erythrocytes, SYBR Green DNA, 72 h; for activity, negative = inhibition: at 28.7 µM (top of the series)
How it was run: (§1)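 Quantitative HTS: compounds pinned into medium, infected erythrocytes added (0.3% parasitemia, 2.5% hematocrit), 72 h culture at 37 C under 5% CO2. Saponin/Triton lysis with SYBR Green I, overnight RT, then fluorescence read.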

3D7 = assay: as above; conditions: P. falciparum in erythrocytes, SYBR Green DNA, 72 h; series mostly up to 28.7 µM
How it was run: as §1

AA1029 = assay: as above; conditions: P. falciparum in erythrocytes, SYBR Green DNA, 72 h; series mostly up to 28.7 µM
How it was run: as §1

AS120 = assay: as above; conditions: P. falciparum in erythrocytes, SYBR Green DNA, 72 h; series mostly up to 28.7 µM
How it was run: as §1

ATS189 = assay: as above; conditions: P. falciparum in erythrocytes, SYBR Green DNA, 72 h; series mostly up to 28.7 µM
How it was run: as §1

CP185 = assay: as above; conditions: P. falciparum in erythrocytes, SYBR Green DNA, 72 h; series mostly up to 28.7 µM
How it was run: as §1

CP191 = assay: as above; conditions: P. falciparum in erythrocytes, SYBR Green DNA, 72 h; series mostly up to 28.7 µM
How it was run: as §1

CP211 = assay: as above; conditions: P. falciparum in erythrocytes, SYBR Green DNA, 72 h; series mostly up to 28.7 µM
How it was run: as §1

CP217 = assay: as above; conditions: P. falciparum in erythrocytes, SYBR Green DNA, 72 h; series mostly up to 28.7 µM
How it was run: as §1

CP238 = assay: as above; conditions: P. falciparum in erythrocytes, SYBR Green DNA, 72 h; series mostly up to 28.7 µM
How it was run: as §1

CP252 = assay: as above; conditions: P. falciparum in erythrocytes, SYBR Green DNA, 72 h; series mostly up to 28.7 µM
How it was run: as §1

CP262 = assay: as above; conditions: P. falciparum in erythrocytes, SYBR Green DNA, 72 h; series mostly up to 28.7 µM
How it was run: as §1

CP265 = assay: as above; conditions: P. falciparum in erythrocytes, SYBR Green DNA, 72 h; series mostly up to 28.7 µM
How it was run: as §1

CP286 = assay: as above; conditions: P. falciparum in erythrocytes, SYBR Green DNA, 72 h; series mostly up to 28.7 µM
How it was run: as §1

Dd2 = assay: as above; conditions: P. falciparum in erythrocytes, SYBR Green DNA, 72 h; series mostly up to 28.7 µM
How it was run: as §1

FAB9 = assay: as above; conditions: P. falciparum in erythrocytes, SYBR Green DNA, 72 h; series mostly up to 28.7 µM
How it was run: as §1

N140 = assay: as above; conditions: P. falciparum in erythrocytes, SYBR Green DNA, 72 h; series mostly up to 28.7 µM
How it was run: as §1

P94_40 = assay: as above; conditions: P. falciparum in erythrocytes, SYBR Green DNA, 72 h; series mostly up to 28.7 µM
How it was run: as §1

TAB109 = assay: as above; conditions: P. falciparum in erythrocytes, SYBR Green DNA, 72 h; series mostly up to 28.7 µM
How it was run: as §1

Chain of ATP-dependent 6-phosphofructokinase (Trypanosoma brucei brucei) (O15648 whole entry, looked up): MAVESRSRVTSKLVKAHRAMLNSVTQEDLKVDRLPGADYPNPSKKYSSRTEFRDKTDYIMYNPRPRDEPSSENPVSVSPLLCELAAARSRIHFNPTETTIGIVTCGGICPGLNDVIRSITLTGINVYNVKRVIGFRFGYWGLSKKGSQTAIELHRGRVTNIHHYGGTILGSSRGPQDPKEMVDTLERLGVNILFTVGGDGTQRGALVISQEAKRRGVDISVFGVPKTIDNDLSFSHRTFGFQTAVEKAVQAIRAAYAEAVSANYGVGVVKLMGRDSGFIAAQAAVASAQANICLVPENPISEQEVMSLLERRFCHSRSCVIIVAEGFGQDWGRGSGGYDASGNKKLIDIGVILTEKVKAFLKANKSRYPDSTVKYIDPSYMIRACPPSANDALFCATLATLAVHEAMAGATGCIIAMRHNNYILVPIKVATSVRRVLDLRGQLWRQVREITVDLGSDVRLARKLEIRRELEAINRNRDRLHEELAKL

CCCCCCCCCCCCCCCC(=O)OC[C@H](O)[C@H]1OC[C@@H](O)[C@@H]1O
inactive: Potency [1] | activity, negative = inhibition ([2]; parasite line A) -0.407% | activity, negative = inhibition ([2]; parasite line B) -6.82% | Potency (3D7) | Potency (AA1029) | Potency (AS120) | Potency (ATS189) | Potency (CP185) | Potency (CP191) | Potency (CP211) | Potency (CP217) | Potency (CP238) | Potency (CP252) | Potency (CP262) | Potency (CP265) | Potency (CP286) | Potency (Dd2) | Potency (FAB9) | Potency (N140) | Potency (P94_40)

CC1OC(OCC2OC(Oc3c(-c4ccc(OCCO)c(OCCO)c4)oc4cc(OCCO)cc(O)c4c3=O)C(O)C(O)C2O)[C@@H](O)C(O)C1O (stereo not given in full)
inactive: Potency [1] | activity, negative = inhibition ([2]; parasite line A) -11% | activity, negative = inhibition ([2]; parasite line B) 4.27% | Potency (3D7) | Potency (AA1029) | Potency (AS120) | Potency (ATS189) | Potency (CP185) | Potency (CP191) | Potency (CP211) | Potency (CP217) | Potency (CP238) | Potency (CP252) | Potency (CP262) | Potency (CP265) | Potency (CP286) | Potency (Dd2) | Potency (FAB9) | Potency (N140) | Potency (P94_40) | Potency (TAB109)

OCC(CO)NC1C[C@](O)(CO)[C@@H](O)[C@H](O)[C@H]1O (stereo not given in full)
inactive: Potency [1] | activity, negative = inhibition ([2]; parasite line A) 8.78% | activity, negative = inhibition ([2]; parasite line B) 9.25% | Potency (3D7) | Potency (AA1029) | Potency (AS120) | Potency (ATS189) | Potency (CP185) | Potency (CP191) | Potency (CP211) | Potency (CP217) | Potency (CP238) | Potency (CP252) | Potency (CP262) | Potency (CP265) | Potency (CP286) | Potency (Dd2) | Potency (FAB9) | Potency (N140) | Potency (P94_40) | Potency (TAB109)

CC1(C)SC2C(NC(=O)C(C(=O)O)c3ccccc3)C(=O)N2C1C(=O)O (stereo not given)
inactive: Potency [1] | activity, negative = inhibition ([2]; parasite line A) 5.75% | activity, negative = inhibition ([2]; parasite line B) 2.54% | Potency (3D7) | Potency (AA1029) | Potency (AS120) | Potency (ATS189) | Potency (CP185) | Potency (CP191) | Potency (CP211) | Potency (CP217) | Potency (CP238) | Potency (CP252) | Potency (CP262) | Potency (CP265) | Potency (CP286) | Potency (Dd2) | Potency (FAB9) | Potency (N140) | Potency (P94_40) | Potency (TAB109)

O=[N+]([O-])O[C@H]1CO[C@H]2[C@@H]1OC[C@H]2O
inactive: Potency [1] | activity, negative = inhibition ([2]; parasite line A) 14.3% | activity, negative = inhibition ([2]; parasite line B) -1.17% | Potency (3D7) | Potency (AA1029) | Potency (AS120) | Potency (ATS189) | Potency (CP185) | Potency (CP191) | Potency (CP211) | Potency (CP217) | Potency (CP238) | Potency (CP252) | Potency (CP262) | Potency (CP265) | Potency (CP286) | Potency (Dd2) | Potency (FAB9) | Potency (N140) | Potency (P94_40) | Potency (TAB109)

COc1cc2c(cc1O)CCN[C@@]21CS[C@H]2c3c(OC(C)=O)c(C)c4c(c3C(COC1=O)N1C2C2c3c(cc(C)c(OC)c3O)CC([C@@H]1O)N2C)OCO4 (stereo not given in full)
inactive: Potency [1]
active: Potency ([2]; parasite line A) 0.9 nM | Potency ([2]; parasite line B) 0.9 nM | Potency (3D7) 0.3 nM | Potency (AA1029) 0.9 nM | Potency (AS120) 0.9 nM | Potency (ATS189) 1 nM | Potency (CP185) 1.1 nM | Potency (CP191) 1 nM | Potency (CP211) 0.5 nM | Potency (CP217) 3.2 nM | Potency (CP238) 0.9 nM | Potency (CP252) 2.5 nM | Potency (CP262) 0.5 nM | Potency (CP265) 4.5 nM | Potency (CP286) 0.3 nM | Potency (Dd2) 1 nM | Potency (FAB9) 1 nM | Potency (N140) 1 nM | Potency (P94_40) 0.9 nM | Potency (TAB109) 0.9 nM

CC(=O)OCC(=O)[C@@]1(O)CCC2C3C[C@H](C)C4=CC(=O)C=CC4(C)C3C(O)CC21C (stereo not given in full)
inactive: Potency [1] | activity, negative = inhibition ([2]; parasite line A) 2.49% | activity, negative = inhibition ([2]; parasite line B) 4.17% | Potency (3D7) | Potency (AA1029) | Potency (AS120) | Potency (ATS189) | Potency (CP185) | Potency (CP191) | Potency (CP211) | Potency (CP217) | Potency (CP238) | Potency (CP252) | Potency (CP262) | Potency (CP265) | Potency (CP286) | Potency (Dd2) | Potency (FAB9) | Potency (N140) | Potency (P94_40) | Potency (TAB109)

CN(C)CC/C=C1\c2ccccc2COc2ccc(CC(=O)O)cc21
inactive: Potency [1] | activity, negative = inhibition ([2]; parasite line A) 1.27% | activity, negative = inhibition ([2]; parasite line B) -5.49% | Potency (3D7) | Potency (AA1029) | Potency (AS120) | Potency (ATS189) | Potency (CP185) | Potency (CP191) | Potency (CP211) | Potency (CP217) | Potency (CP238) | Potency (CP252) | Potency (CP262) | Potency (CP265) | Potency (CP286) | Potency (Dd2) | Potency (FAB9) | Potency (N140) | Potency (P94_40) | Potency (TAB109)

CC1(C)C2CC[C@]1(C)[C@@H](O)C2
inactive: Potency [1] | activity, negative = inhibition ([2]; parasite line A) 6.51% | activity, negative = inhibition ([2]; parasite line B) 12% | Potency (3D7) | Potency (AA1029) | Potency (AS120) | Potency (ATS189) | Potency (CP185) | Potency (CP191) | Potency (CP211) | Potency (CP217) | Potency (CP238) | Potency (CP252) | Potency (CP262) | Potency (CP265) | Potency (CP286) | Potency (Dd2) | Potency (FAB9) | Potency (N140) | Potency (P94_40) | Potency (TAB109)

CCCCC(=O)OCC(=O)[C@]1(O)Cc2c(O)c3c(c(O)c2[C@H](OC2CC(NC(=O)C(F)(F)F)C(O)C(C)O2)C1)C(=O)c1c(OC)cccc1C3=O (stereo not given in full)
active: Potency ([2]; parasite line A) 2240 nM | Potency ([2]; parasite line B) 2510 nM | Potency (3D7) 1580 nM | Potency (AA1029) 2000 nM | Potency (AS120) 2000 nM | Potency (ATS189) 3160 nM | Potency (CP185) 2240 nM | Potency (CP191) 2510 nM | Potency (CP211) 1690 nM | Potency (CP217) 3160 nM | Potency (CP238) 2510 nM | Potency (CP252) 2510 nM | Potency (CP262) 1900 nM | Potency (CP265) 3160 nM | Potency (CP286) 1580 nM | Potency (Dd2) 2240 nM | Potency (FAB9) 11200 nM | Potency (N140) 2000 nM | Potency (P94_40) 2000 nM | Potency (TAB109) 2000 nM
inactive: Potency [1]

CN[C@H](C)CCC=C(C)C
inactive: Potency [1]
active: Potency ([2]; parasite line A) 355 nM | Potency ([2]; parasite line B) 141 nM | Potency (3D7) 316 nM | Potency (AA1029) 199 nM | Potency (AS120) 224 nM | Potency (ATS189) 282 nM | Potency (CP185) 708 nM | Potency (CP191) 708 nM | Potency (CP211) 953 nM | Potency (CP217) 355 nM | Potency (CP238) 355 nM | Potency (CP252) 355 nM | Potency (CP262) 1070 nM | Potency (CP265) 398 nM | Potency (CP286) 398 nM | Potency (Dd2) 79.4 nM | Potency (FAB9) 1410 nM | Potency (N140) 112 nM | Potency (P94_40) 178 nM | Potency (TAB109) 398 nM
